From the supplement of paper PMC12494721
Structures can show the parent of a compound that is named as a salt.

Experiments:
Conditions in all cases: 20 µM; incubation time: 27 h, anaerobic, 37 °C;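 for the amine columns active = adjusted P below 0.05 in both replicates with a change the same way and a mean fold change under 0.8 or over 1.25; inactive = the rest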
[1] = tested on: Clostridium sporogenes DSM 1664; assay: growth (OD595) fold change vs plate DMSO controls (fold change (ratio)); higher = more growth
Method in brief: (§1)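 After 27 h at 37 °C under anaerobic conditions, 96-well cultures in mGAM were shaken and read at 595 nm. The readings were blank-subtracted, corrected for compound background using 20 µM compound solutions in water, and converted to OD with a calibration factor of 5. Growth is defined as the fold change over the median of DMSO controls on each plate. Fold changes above 1.5 were set to NA, and each value is the mean of 2 biological replicates.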

Escherichia coli IAI1 [2] = assay: as above
Method in brief: as §1

[3] = tested on: Klebsiella aerogenes DSM 30053; assay: as above
Method in brief: as §1

[4] = tested on: Ruminococcus gnavus DSM 108212; assay: as above
Method in brief: as §1

[5] = tested on: Klebsiella aerogenes DSM 30053; assay: fold change of Histamine concentration vs plate DMSO controls (fold change (ratio)); higher = more amine produced, active = hit call of the paper (significant change in both replicates, either direction)
Method in brief: (§2)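 Anaerobic mGAM cultures of four gut bacterial strains were grown at 37 °C for 27 h in 80 µL wells, starting at OD 0.1 before 1:1 dilution. Compounds were at 20 µM final (sweeteners 50 µM). Whole cultures were extracted with cold acetonitrile/methanol containing 0.1% formic acid and centrifuged. Amines were quantified by LC–triple-quadrupole MS (dynamic MRM) against external calibration curves and drift-corrected within batch. Each value is the fold change versus plate DMSO controls, averaged over 2 biological replicates.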

[6] = tested on: Clostridium sporogenes DSM 1664; assay: fold change of Tryptamine concentration vs plate DMSO controls (fold change (ratio)); higher = more amine produced, active = hit call of the paper (significant change in both replicates, either direction)
Method in brief: as §2

[7] = tested on: Ruminococcus gnavus DSM 108212; assay: as above
Method in brief: as §2

Escherichia coli IAI1 [8] = assay: fold change of Putrescine concentration vs plate DMSO controls (fold change (ratio)); higher = more amine produced, active = hit call of the paper (significant change in both replicates, either direction)
Method in brief: as §2

[9] = tested on: Klebsiella aerogenes DSM 30053; assay: as above
Method in brief: as §2

Escherichia coli IAI1 [10] = assay: fold change of Cadaverine concentration vs plate DMSO controls (fold change (ratio)); higher = more amine produced, active = hit call of the paper (significant change in both replicates, either direction)
Method in brief: as §2

[11] = tested on: Klebsiella aerogenes DSM 30053; assay: as above
Method in brief: as §2

[12] = tested on: Ruminococcus gnavus DSM 108212; assay: fold change of 2-Phenylethylamine concentration vs plate DMSO controls (fold change (ratio)); higher = more amine produced, active = hit call of the paper (significant change in both replicates, either direction)
Method in brief: as §2

| Compound | growth [1] | growth (Escherichia coli IAI1 [2]) | growth [3] | growth [4] | fold change of Histamine concentration [5] | fold change of Tryptamine concentration [6] | fold change of Tryptamine concentration [7] | fold change of Putrescine concentration (Escherichia coli IAI1 [8]) | fold change of Putrescine concentration [9] | fold change of Cadaverine concentration (Escherichia coli IAI1 [10]) | fold change of Cadaverine concentration [11] | fold change of 2-Phenylethylamine concentration [12] |
| --- | --- | --- | --- | --- | --- | --- | --- | --- | --- | --- | --- | --- |
| C[C@]12CCC(=O)C=C1CC[C@@H]1[C@@H]2C(=O)C[C@]2(C)C(=O)CC[C@@H]12 [Adrenosterone] | 1.1 | 1.04 | 1.01 | 1 | 0.94 (inactive) | 1.02 (inactive) | 1.07 (inactive) | 1.09 (inactive) | 0.998 (inactive) | 1.01 (inactive) | 1.02 (inactive) | 1.07 (inactive) |
| N#Cc1c(Cl)c(Cl)c(Cl)c(C#N)c1Cl | 0.937 | 1.02 | 0.925 | 0.962 | 1.03 (inactive) | 0.995 (inactive) | 0.853 (inactive) | 1 (inactive) | 0.995 (inactive) | 1.08 (inactive) | 0.991 (inactive) | 0.804 (inactive) |
| CN1C[C@H](C(=O)N[C@]2(C)O[C@@]3(O)[C@@H]4CCCN4C(=O)[C@H](Cc4ccccc4)N3C2=O)C[C@@H]2c3cccc4[nH]cc(c34)C[C@H]21 [Dihydroergotamine tartrate] | 1.2 | 1.13 | 1.1 | 0.827 | 0.89 (inactive) | 0.928 (inactive) | 0.982 (inactive) | 1.06 (inactive) | 0.984 (inactive) | 0.966 (inactive) | 1.01 (inactive) | 0.921 (inactive) |
| CC(C)=CC1C(C(=O)OCc2cccc(Oc3ccccc3)c2)C1(C)C (configuration not stated) [Phenothrin] | 0.963 | 1.02 | 1.05 | 1.06 | 0.924 (inactive) | 1.02 (inactive) | 1.05 (inactive) | 1.07 (inactive) | 1.02 (inactive) | 1.03 (inactive) | 1.01 (inactive) | 1.06 (inactive) |
| CS(=O)(=O)c1ccc(C(=O)C2C(=O)CCCC2=O)c([N+](=O)[O-])c1 | 1.1 | 1.02 | 1 | 1.02 | 1.02 (inactive) | 0.928 (inactive) | 1 (inactive) | 0.929 (inactive) | 0.946 (inactive) | 0.973 (inactive) | 1.08 (inactive) | 0.999 (inactive) |
| C[C@]12CC[C@H](O)C[C@H]1CC[C@@H]1[C@@H]2C[C@@H](O)[C@]2(C)[C@@H](C3=CC(=O)OC3)CC[C@]12O [Digoxigenin] | 0.957 | 1.07 | 1.03 | 0.974 | 0.938 (inactive) | 1.04 (inactive) | 1.12 (inactive) | 1.04 (inactive) | 0.964 (inactive) | 1.01 (inactive) | 1.01 (inactive) | 1.12 (inactive) |
| c1ccc2c(c1)OCC(C1=NCCN1)O2 (configuration not stated) [Idazoxan hydrochloride] | 1.09 | 1.01 | 1.01 | 0.978 | 1 (inactive) | 0.976 (inactive) | 0.832 (inactive) | 1.1 (inactive) | 0.998 (inactive) | 0.996 (inactive) | 0.996 (inactive) | 0.785 (inactive) |
| CC(C)(C)NCC(O)c1ccccc1Cl (configuration not stated) [Tulobuterol Hydrochloride] | 0.953 | 0.972 | 0.966 | 1.11 | 0.972 (inactive) | 1 (inactive) | 1.01 (inactive) | 1.02 (inactive) | 1.02 (inactive) | 0.993 (inactive) | 1.01 (inactive) | 1.03 (inactive) |
| COc1ccc(C(CN(C)C)C2(O)CCCCC2)cc1 (configuration not stated) [Venlafaxine] | 0.902 | 0.974 | 0.983 | 1.1 | 1.04 (inactive) | 0.942 (inactive) | 1.01 (inactive) | 1.04 (inactive) | 1 (inactive) | 0.819 (inactive) | 0.974 (inactive) | 1.06 (inactive) |
| C#CCN1C(=O)COc2cc(F)c(N3C(=O)C4=C(CCCC4)C3=O)cc21 | 0.947 | 0.989 | 1 | 0.933 | 1.02 (inactive) | 1.14 (inactive) | 0.98 (inactive) | 1.01 (inactive) | 1.01 (inactive) | 1.04 (inactive) | 0.988 (inactive) | 0.969 (inactive) |
| CC1(C)C(C(=O)OC(C#N)c2cccc(Oc3ccccc3)c2)C1(C)C (configuration not stated) | 0.931 | 1.02 | 1.01 | 1.15 | 1 (inactive) | 1.06 (inactive) | 1.17 (inactive) | 0.937 (inactive) | 0.987 (inactive) | 0.982 (inactive) | 1 (inactive) | 1.25 (inactive) |
| O=C(NCNC(=O)NC1C(=O)NC(=O)N1CO)NC1C(=O)NC(=O)N1CO (configuration not stated) [Imidurea] | 1.05 | 1.06 | 0.987 | 1.19 | 1.02 (inactive) | 0.998 (inactive) | 1.01 (inactive) | 1.01 (inactive) | 1 (inactive) | 1 (inactive) | 0.994 (inactive) | 1 (inactive) |
| C[C@]12CC[C@H](O)C[C@@H]1CC[C@@H]1[C@@H]2CC[C@]2(C)C(=O)CC[C@@H]12 [Epiandrosterone] | 1.01 | 1.01 | 0.974 | 0.678 | 1.04 (inactive) | 0.953 (inactive) | 0.973 (inactive) | 0.99 (inactive) | 1.02 (inactive) | 1.02 (inactive) | 1 (inactive) | 0.962 (inactive) |
| CCC1(CC)C(=O)C=CNC1=O [Pyrithyldione] | 0.889 | 0.977 | 1.04 | 0.877 | 1.03 (inactive) | 0.966 (inactive) | 1.02 (inactive) | 1.01 (inactive) | 1.03 (inactive) | 1 (inactive) | 1.02 (inactive) | 0.996 (inactive) |
| C[C@@H]1C[C@@H]([C@H](O)CC2CC(=O)NC(=O)C2)C(=O)[C@@H](C)C1 [Cycloheximide] | 1.17 | 0.978 | 0.995 | 1.25 | 1.08 (inactive) | 0.956 (inactive) | 1.01 (inactive) | 1.06 (inactive) | 1.03 (inactive) | 1.01 (inactive) | 0.998 (inactive) | 0.95 (inactive) |
| OCC(O)CCl (racemic) | 0.938 | 1.02 | 0.97 | 0.97 | 1.01 (inactive) | 1.11 (inactive) | 1.08 (inactive) | 0.975 (inactive) | 0.959 (inactive) | 0.891 (inactive) | 1 (inactive) | 1.18 (inactive) |
| CO/N=C(/C(=O)OC)c1ccccc1CO/N=C(\C)c1cccc(C(F)(F)F)c1 | 0.917 | 1.01 | 0.98 | 1.1 | 1.02 (inactive) | 0.956 (inactive) | 0.991 (inactive) | 0.982 (inactive) | 0.987 (inactive) | 0.95 (inactive) | 1.02 (inactive) | 0.951 (inactive) |
| CC[C@@H](CO)NC(=O)[C@@H]1C=C2c3cccc4[nH]cc(c34)C[C@H]2N(C)C1 [Methylergometrine maleate] | 1.08 | 1.03 | 1 | 1.11 | 1.03 (inactive) | 1.03 (inactive) | 1.02 (inactive) | 0.965 (inactive) | 1.01 (inactive) | 0.996 (inactive) | 1 (inactive) | 1.02 (inactive) |
| C[C@@H]1CC[C@H]2[C@@H](C)C(=O)O[C@@H]3O[C@@]4(C)CC[C@@H]1[C@]32OO4 [Artemisinin] | 0.953 | 0.972 | 1.02 | 1.13 | 1.01 (inactive) | 1.02 (inactive) | 1.03 (inactive) | 1.01 (inactive) | 1.01 (inactive) | 0.966 (inactive) | 1.01 (inactive) | 1.03 (inactive) |
| C#C[C@]1(O)C=C[C@H]2[C@@H]3CCC4=CC(=O)CC[C@@H]4[C@H]3CC[C@@]21CC [Gestodene] | 1.16 | 1.02 | 1 | 0.924 | 1 (inactive) | 1.03 (inactive) | 1.01 (inactive) | 1.02 (inactive) | 0.993 (inactive) | 0.995 (inactive) | 0.988 (inactive) | 0.977 (inactive) |
| CCN(CC)c1nc(C)cc(OP(=S)(OC)OC)n1 | 1.04 | 1.01 | 0.98 | 1.13 | 1.01 (inactive) | 1.06 (inactive) | 1.06 (inactive) | 1.02 (inactive) | 0.969 (inactive) | 0.901 (inactive) | 1 (inactive) | 1.05 (inactive) |
